The values below come from PubChem BioAssay AID488835 (Broad Institute, 2010).

Screen size: about 1,400 compounds; about 140 (10%) were called active.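 How the source made its calls: active means Half-maximal inhibitory dose from the fit at or below ten times the top valid tested dose; inconclusive means Invalid fit, or flat curve showing 30 to 70% inhibition; inactive means the rest.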 The list is a sample of the results. Results with a measured potency or affinity are listed apart.

The target in the test is Lysine-specific demethylase 4C (Homo sapiens) (UniProt Q9H3R0). Nature of the test: GASC-1 (JMJD2C) histone demethylase inhibitors, dose response, biochemical, DELFIA europium, cherry-picked samples (AID 488835).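 Further: signal is the H3K9me2 demethylation product detected by a dimethyl-specific antibody.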 Conditions: GST-JMJD2C(1-420), H3K9me3 demethylation; series mostly up to 6 µM.
Sequence of Lysine-specific demethylase 4C (Homo sapiens) (Q9H3R0 1-420 limits assumed): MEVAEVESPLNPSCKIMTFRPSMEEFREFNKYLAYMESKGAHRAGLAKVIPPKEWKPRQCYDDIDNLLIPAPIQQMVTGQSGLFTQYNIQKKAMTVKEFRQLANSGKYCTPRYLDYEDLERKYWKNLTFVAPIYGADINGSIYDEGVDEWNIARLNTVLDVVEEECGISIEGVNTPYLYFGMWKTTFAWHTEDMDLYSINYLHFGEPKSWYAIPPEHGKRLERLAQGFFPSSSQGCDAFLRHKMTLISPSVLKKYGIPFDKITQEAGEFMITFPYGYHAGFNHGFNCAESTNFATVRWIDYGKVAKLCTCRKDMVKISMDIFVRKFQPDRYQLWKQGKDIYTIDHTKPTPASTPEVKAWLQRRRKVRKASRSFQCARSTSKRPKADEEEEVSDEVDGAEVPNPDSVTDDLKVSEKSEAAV
Regarding `COC(=O)c1cc(OC)c(OC)cc1NC(=O)Cn1nnc(-c2ccccc2Cl)n1`, the compound was called inactive.

For the compound `CC12CN3CC(C)(CN(C1)C3c1ccc3ccccc3c1O)C2=O` (configuration not stated), the compound was called inactive.

`COc1ccc2c(C(=O)NCCCCO)c(-c3ccc(S(C)(=O)=O)cc3)sc2c1`: the outcome was inactive.

`C#CC[N+]1(CC#Cc2ccc(C#CC[N+]3(CC#C)CCOCC3)cc2)CCOCC1`: the compound was classed as inactive.

For the compound `CSc1nc(N2CCN(C)CC2)c2c(c1C#N)CC(C)(C)OC2`, the compound was called inactive.

`Cc1ccc(NC(=O)CSc2ncccn2)c([N+](=O)[O-])c1`: the call was inactive.

Turning to `Nc1nnc(SC2CC(=O)N(c3ccccc3)C2=O)s1` (configuration not stated), the call was inactive.

Take `C=CCN(C(=O)Nc1ccccc1)C1CC(=O)N(c2ccc(OC)cc2)C1=O` (configuration not stated): the compound was classed as inactive.

For the compound `Cc1nnc2c(N3CCN(C(=O)c4ccco4)CC3)nc3ccccc3n12`, the call was inactive.

Consider `Cc1c(C(=O)Nc2ccc3c(c2)OCO3)sc2ncn(CC(=O)N3CC(C)CC(C)C3)c(=O)c12` (configuration not stated), for which the compound was called inactive.

As for `O=C(Nc1nc2c(s1)C(=O)CCC2)c1ccccc1`, the result was inactive.

Turning to `CCCN1C(=O)c2ccc(C(=O)Nc3cc(C)ccc3O)cc2C1=O`, the compound was classed as inactive.

With `C[C@H](CO)N1C[C@H](C)[C@@H](CN(C)S(=O)(=O)c2cn(C)cn2)Oc2ccc(NC(=O)C3CC3)cc2C1=O`, the result was inactive.

`C[C@H](CO)N1C[C@H](C)[C@H](CN(C)S(=O)(=O)c2ccccc2)Oc2c(NS(C)(=O)=O)cccc2C1=O`: the compound was classed as inactive.

As for `COC(=O)c1c(-c2cccs2)csc1NC(=O)CN1CCOCC1`, the compound was called inactive.

As for `Cc1nc2ccccn2c1C(=O)NCCCN1CCOCC1`, the outcome was inactive.

In the case of `O=C(NCCCN1CCOCC1)c1cccc(S(=O)(=O)N2CCc3ccccc3C2)c1`, the outcome was inactive.

As for `Cc1ccc(S(=O)(=O)N2CCOCC2)cc1NC(=O)COC(=O)c1cc(=O)[nH]c2ccccc12`, the call was inactive.

Take `Cc1c(C(=O)NCc2cccs2)oc2ccccc12`: the result was inactive.

On to `Cc1cc(NC(=O)COc2ncnc3sc(C)c(C)c23)no1`, for which the compound was classed as inactive.

Take `Cn1c(SCC(=O)Nc2cc(S(=O)(=O)N3CCOCC3)ccc2N2CCOCC2)nnc1-c1ccncc1`: the compound was called inactive.

For the compound `Cc1ccccc1C(=O)OCCCN=C1NS(=O)(=O)c2ccccc21`, the result was inactive.

With `O=C(CCc1ccc(S(=O)(=O)NCc2ccccc2)cc1)NCc1ccc2c(c1)OCO2`, the call was inactive.

As to `Cc1noc(C)c1S(=O)(=O)N(C)C[C@H]1Oc2c(NC(=O)Nc3ccccc3)cccc2C(=O)N([C@H](C)CO)C[C@@H]1C`, the outcome was inactive.

For `O=C(NN=C1CCCCCCCCCCC1)c1cccc(S(=O)(=O)N2CCOCC2)c1`, the compound was called inactive.

With `O=C(CC1NC(=O)NC1=O)Nc1ccccc1` (configuration not stated), the outcome was inactive.

Turning to `Cc1nnnn1/C(=C\c1ccccc1)C(=O)OCC(=O)NC(C)(C)C`, the call was inactive.
